Source: PubChem BioAssay (NCI)
This is part of a sample that, as a whole, favours compounds with a hit. Of some 79,000 tested, about 15% had one in any assay. Rule as the data show it: active = growth inhibition above about 70%; inactive = the rest.

Assays:
[1] = NCI Yeast Anticancer Drug Screen. Data for the rad50 strain (AID 155);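 also: 0% = growth of vehicle-only cultures of the same strain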; details: S. cerevisiae rad50 strain growth inhibition; at 50.0 µM; hits give high values
Procedure, shortened: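 Relative growth inhibition (compound vs vehicle) was measured in yeast with a defined repair-gene alteration.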

[2] = NCI Yeast Anticancer Drug Screen. Data for the mec2-1 strain (AID 157); details: S. cerevisiae mec2-1 strain, at 50.0 µM, hits give high values
Procedure, shortened: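 Using mec2-1 yeast: add compound, measure growth, express inhibition versus vehicle-treated cultures.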

[3] = NCI Yeast Anticancer Drug Screen. Data for the sgs1 mgt1 strain (AID 161);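 also: 0% = growth of cultures given vehicle only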; details: S. cerevisiae sgs1 mgt1 strain, at 50.0 µM, hits give high values
Procedure, shortened: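 Compounds are added to genetically altered yeast, and growth is compared with cultures given vehicle alone to give percent inhibition.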

[4] = NCI Yeast Anticancer Drug Screen. Data for the cln2 rad14 strain (AID 165);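 also: 0% = growth equal to vehicle treated cultures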; details: S. cerevisiae cln2 rad14 strain, at 50.0 µM, hits give high values
Procedure, shortened: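 Yeast strain cln2 rad14, bearing defects in cell cycle control and DNA repair, serves as the test system; values reflect growth inhibition compared with vehicle.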

[5] = NCI Yeast Anticancer Drug Screen. Data for the bub3 strain (AID 167); details: S. cerevisiae bub3 mutant strain, at 50.0 µM, hits give high values
Procedure, shortened: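 Screening used yeast with an engineered genetic alteration affecting cell cycle control. Compound-exposed cultures were compared with vehicle cultures, and reduced growth was taken as inhibition.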

[6] = NCI Yeast Anticancer Drug Screen. Data for the mlh1 rad18 strain (AID 175); details: S. cerevisiae mlh1 rad18 strain growth inhibition; at 50.0 µM; hits give high values
Procedure, shortened: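 Steps: expose repair-defective yeast to compound; measure growth; express inhibition against vehicle-treated controls.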

Measured: growth inhibition

Nc1nc(N)c(CCCCc2ccc([N+](=O)[O-])cc2)c(N)n1
inactive: [1] -1.05% | [2] 21.1% | [3] 24.1% | [4] -9.95% | [5] -1.4% | [6] -21.3%

O=c1c2nn3c(=O)n(-c4ccccc4)c(=O)c3nn2c(=O)n1-c1ccccc1
inactive: [1] -33% | [2] -10.6% | [3] -14.8% | [4] -5.8% | [5] -24.7% | [6] -3.05%

NC(=O)C1CCCC1
inactive: [1] -3.3% | [2] 2.1% | [3] -5.25% | [4] 14.1% | [5] 23.4% | [6] -5.05%

COc1ccc(C(O)C(c2ccc(OCc3ccccc3)cc2)c2ccc(OCc3ccccc3)cc2)cc1 (centres undefined)
inactive: [1] 1.05% | [2] -27.9% | [3] -5.15% | [4] -4.25% | [5] -29.2% | [6] -22.4%

O=[N+]([O-])c1ccc(COP(=O)(OCc2ccc([N+](=O)[O-])cc2)OCc2ccc([N+](=O)[O-])cc2)cc1
inactive: [1] -8% | [2] -2.35% | [3] 2.9% | [4] -46.5% | [5] 25.3% | [6] 4.75%

O=C(NN1C(=O)C(Cl)C1c1cccc(O)c1)c1ccccc1O (centres undefined)
inactive: [1] -47.5% | [2] -34% | [3] -32.8% | [4] 5.55% | [5] -29.2% | [6] -39.1%

CN(C)c1nc(Cl)c2c(-c3ccccc3)c(-c3ccccc3)oc2n1
inactive: [1] -0.6% | [2] 3% | [3] 10.5% | [4] 16.1% | [5] 24.6% | [6] -25.1%

COc1cc2c(c([N+](=O)[O-])c1)NC(=O)CC(C)S2 (centres undefined)
inactive: [1] -48.8% | [2] -6.25% | [3] 21.9% | [4] -9.4% | [5] 17.4% | [6] -3.45%

O=C(O)c1nccc2c(O)cccc12
inactive: [1] -5.75% | [2] -4.45% | [3] -16.1% | [4] -19.6% | [5] -23.9% | [6] 3.3%

O=COCCCCCc1ccccc1
inactive: [1] -10.6% | [2] -5.05% | [3] -2.55% | [4] 8.6% | [5] -6.45% | [6] -11%

O=C(O)C(=Cc1ccc(Br)cc1)C(=O)O
inactive: [1] 41.5% | [2] -25.8% | [3] 13.5% | [4] 20.8% | [5] 23.1% | [6] 31.9%

O=C(CCCCC(=O)Oc1ccc([N+](=O)[O-])cc1)Oc1ccc([N+](=O)[O-])cc1
inactive: [1] 10.9% | [2] 3.25% | [3] 13.3% | [4] 32% | [5] 3.4% | [6] 33%

CCN(CC)c1nc(N(C)C)nc(N(C)C)n1
inactive: [1] -9% | [2] -4.3% | [3] 2.15% | [4] -7.25% | [5] 18.7% | [6] 7%

O=c1c2ccccc2nc(-c2ccccc2)n1/N=C/c1cccnc1
inactive: [1] 0.9% | [2] 49.5% | [3] 30.8% | [4] -10.8% | [5] 7.5% | [6] 41.2%

O=C(CCCN1CCC(O)(c2ccc(Cl)cc2)CC1)c1ccc(N2CCC(O)CC2)cc1
inactive: [1] 0.8% | [2] -2.05% | [3] -0.65% | [4] -44.6% | [5] 4.4% | [6] 1.1%

COSCCCC(C)=O
inactive: [1] 25.5% | [2] 4% | [3] -5.15% | [4] 13.8% | [5] 6.55% | [6] 13.8%

COC(=O)c1cc2ccccc2[nH]1
inactive: [1] 4% | [2] 8% | [3] -7.6% | [4] -15.3% | [5] -11.9% | [6] -13.8%

CCOc1ccc(C2OCC(C)O2)cc1OC (centres undefined)
inactive: [1] 13.2% | [2] 13.6% | [3] 2.3% | [4] 10.3% | [5] -0.5% | [6] 11.7%

O=C1NC2C1C1c3ccccc3C2C12CC2 (centres undefined)
inactive: [1] -11.1% | [2] -7.95% | [3] -13.6% | [4] -11.8% | [5] 13.1% | [6] -1.85%

CCOC(=O)/C=C\C(=O)OCC
inactive: [1] 29.7% | [2] 2.55% | [3] 9.35% | [4] 10% | [5] 9.95% | [6] -1.1%

CN(C)C1=c2c(=O)n(C)c(=O)n(C)c2=NC2C=CC=CN12 (centres undefined)
inactive: [1] 10.8% | [2] 13.6% | [3] 17.4% | [4] 4.15% | [5] 15% | [6] 22.6%

COc1ccc(Cl)cc1NC(=O)Nc1cccc(C(C)=O)c1
inactive: [1] -4.55% | [2] 16.6% | [3] 11.3% | [4] -13.3% | [5] 17.9% | [6] 31.4%

CC1(C(=O)Sc2ccccc2)OC1(C)c1ccccc1 (centres undefined)
inactive: [1] -8.5% | [2] 7.65% | [3] 4.85% | [4] -28.1% | [5] 14.8% | [6] 18.1%

COc1ccc(-n2[nH]nc(C(N)=O)c2=O)cc1
inactive: [1] 7.6% | [2] -2.5% | [3] -33.4% | [4] -22.6% | [5] -24.6% | [6] -65%

OCC1OC(OC2CCCCC2)C(O)C(O)C1O (centres undefined)
inactive: [1] -1.45% | [2] 51.5% | [3] 21.9% | [4] -5.05% | [5] 24.6% | [6] 32.8%

CC(=O)N=c1ccc2nc(N)nn(O)c-2c1
inactive: [1] 9.5% | [2] 0.05% | [3] -10.4% | [4] -4.95% | [5] -33.6% | [6] -26.6%

COc1ccc(C(=O)Oc2ccc(C)c(CC(Cl)(Cl)Cl)c2)cc1
inactive: [1] -6.1% | [2] -9.5% | [3] 6.75% | [4] -12.3% | [5] -6.35% | [6] -14.4%

OCC(O)c1ccccn1 (centres undefined)
inactive: [1] 5.5% | [2] -18.8% | [3] 6.65% | [4] -1.45% | [5] 2.55% | [6] 6.2%

CNC(=O)NS(=O)(=O)c1cccc([N+](=O)[O-])c1
inactive: [1] -0.3% | [2] 5.35% | [3] -8.3% | [4] 1.9% | [5] -21.6% | [6] -17.3%

O=NN(CCCl)C(=O)N[C@H]1CCC[C@@H](O)C1
inactive: [1] 5.85% | [2] -3.35% | [3] -6.2% | [4] -42.9% | [5] -15.2% | [6] 6%

CCCCCCCC/C=C\CCCCCCCC(=O)OCCN(CCOC(=O)CCCCCCC/C=C/CCCCCCCC)C(=O)COC(=O)CCCCCCC/C=C\CCCCCCCC
inactive: [1] -9.3% | [2] -11.8% | [3] -24.4% | [4] -7.6% | [5] -7.35% | [6] 10.7%

OCCc1c[nH]c2ccccc12
inactive: [1] -18.7% | [2] -16.2% | [3] 10.5% | [4] -17.3% | [5] -1.85% | [6] 11.8%

CC(O)CN1CNC(=S)NC1 (centres undefined)
inactive: [1] -3.8% | [2] -39.3% | [3] -3.55% | [4] 8.75% | [5] -16.2% | [6] -7.25%

C[n+]1cccc(NC(=O)COc2ccc(Cl)c(Cl)c2)c1
inactive: [1] 15.3% | [2] 3.95% | [3] -5.4% | [4] -18% | [5] -1.75% | [6] 21.5%

COc1ccc(-c2cc(=O)c3cccc(CC(=O)O)c3o2)cc1
inactive: [1] 8.2% | [2] 11.7% | [3] -0.3% | [4] 31.1% | [5] 2.05% | [6] 18.4%

C=CCOC(=O)/C=C\c1ccccc1OC
inactive: [1] 23.9% | [2] 6.45% | [3] 16.6% | [4] -39.9% | [5] 14.8% | [6] -3.3%

C=CCNC(=O)N(CCCC(NC(C)=O)C(=O)NCc1ccccc1)Cc1ccccc1 (centres undefined)
inactive: [1] 2.5% | [2] -2.85% | [3] -8.85% | [4] 26.4% | [5] -5.25% | [6] -10.2%

Cc1cccc(NC(=O)Nc2ccccc2)n1
inactive: [1] 4.65% | [2] 0.9% | [3] 9.55% | [4] -71.5% | [5] -18.9% | [6] -10.1%

CC(N)C(=O)NC(C(=O)O)C(C)C (centres undefined)
inactive: [1] -2.4% | [2] -2.55% | [3] -16.1% | [4] -14.7% | [5] 0.3% | [6] -23.4%
